PKM2 activator: qHTS Assay for Activators of Human Muscle isoform 2 Pyruvate Kinase. AID 1631, 2009. purified PKM2, Kinase-Glo ATP luminescence, activation; response scale: 0% is enzyme alone, no compound. Potency, µM (titrated, usually from 57.5 µM), most hits filed as activators. 260,000 tested, 0.34% active; further: nearly all actives have a fitted effect of over 55% in size
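Purified hPK-M2 (>95%) run at intermediate activity with 0.1 mM ADP and 0.5 mM PEP in 50 mM imidazole pH 7.2, KCl, MgCl2; 1 h room temperature. ATP formed read by Kinase-Glo luminescence; normalized to uninhibited and no-enzyme controls.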
IL2 activator: qHTS of IL-2 Activators; IL-2 activation reporter assay, cell-based qHTS; stimulated with anti-CD3/CD4/CD28 beads; in transgenic mouse T cells; activation, % (series mostly up to about 46 µM); 360,000 tested, 0.065% active; in the data active means activation above about 50%; inconclusive means mostly about 30% to 49%
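Using fluorescent plate cytometry, EGFP and DsRed are detected in transgenic mouse T cells stimulated 18 h at 37 degrees C with antibody-coated beads after 60 min compound pretreatment.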
Integrin act MD: qHTS for Activators of Integrin-Mediated Alleviation for Muscular Dystrophy; alpha7betagal myoblasts, beta-gal FDG fluorescence, 48 h; Potency, µM (top dose mostly 38.3 µM), actives largely listed as activators; 350,000 tested, 0.064% active; AID 624291, 2012; further: nearly all actives have a fitted effect of over 60% in size
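Alpha7betagal+/- myoblasts (passage 13) were plated 16-24 hr, then exposed to compounds (1:260 dilution of DMSO stock) for 48 hours at 37C. After MPER lysis, β-galactosidase reporter activity was read as FDG fluorescence (ex 480/em 540) after 30 minutes.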
Apoferritin bind: qHTS Assay for Identification of Novel General Anesthetics | Ferritin light chain (Equus caballus), P02791 | apoferritin/1-aminoanthracene competitive binding, fluorescence | Potency, µM (doses to about 77.5 µM), hits mostly inhibitors | 350,000 tested, 0.074% active | AID 485281, 2010; further: nearly all actives have a fitted effect of over 20% in size
Target sequence (P02791 2-175 limits assumed): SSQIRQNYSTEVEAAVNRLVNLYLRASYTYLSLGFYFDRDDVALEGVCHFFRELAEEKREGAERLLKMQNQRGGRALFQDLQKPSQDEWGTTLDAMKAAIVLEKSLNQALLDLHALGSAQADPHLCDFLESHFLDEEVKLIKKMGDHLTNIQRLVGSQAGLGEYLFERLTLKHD
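Horse-spleen apoferritin (10 uM) was mixed with 50% saturated 1-aminoanthracene in PBS, exposed to compounds for 10 min at room temperature, and read for fluorescence (ex 380 nm, em 535 nm). Competitive displacement was fitted with a four-parameter Hill equation.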
BRCA1 expr up: qHTS Assay to Identify Small Molecule Activators of BRCA1 Expression | MCF7-BRCA1-FFLuc reporter, luminescence, 48 h; response scale: scaled: vehicle 0%, 10 µM genistein 100% | Potency, µM (doses to about 46.1 µM), hits mostly activators | 380,000 tested, 1.1% active; further: nearly all actives have a fitted effect of over 80% in size
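MCF7-BRCA1-FFLuc cells, 2000/well in phenol-red-free MEM, attached 2 h then treated 48 h at 37 C. Luciferase luminescence read 15 min after reagent; normalized to genistein maximum activation (10microM) and DMSO, concentration-response fitted.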
Hits are given with their value. Hits are enriched below; roughly 1.3% of the tested compounds scored in any of these assays. Unless noted, the call rests on the fitted dose curve; in most records, active means well fitted curve in the direction sought with a large enough effect; inconclusive means small, poorly fitted or top-dose-only effect, or another doubt; inactive means no such curve, though single readings can be large; an effect the other way counts as inactive or inconclusive.

CCOP(=O)(Oc1ccccc1)c1c([N+](=O)[O-])cc(C(F)(F)F)cc1[N+](=O)[O-] (stereo not given) was read as IL2 activator inactive, Integrin act MD inactive, Apoferritin bind inactive and BRCA1 expr up inactive.
Screening O=C1C(=Cc2ccccc2)N2CCC1CC2 returned IL2 activator inactive, Integrin act MD inactive and BRCA1 expr up inactive.
Screening NC(Cc1nc2ccccc2[nH]1)c1ccc(Cl)cc1 (stereo not given) returned PKM2 activator inactive, IL2 activator inactive, Integrin act MD inactive, Apoferritin bind inactive and BRCA1 expr up 11.2µM.
C/C(=N\OC(=O)NC(C)C)c1sc(-c2ccccc2)nc1C was read as PKM2 activator inactive, IL2 activator inactive, Integrin act MD inactive, Apoferritin bind inactive and BRCA1 expr up 5.62µM.
Screening O=C1/C(=C\c2ccccc2)C[C@@]2(O)[C@H]3Cc4ccc(O)c5c4[C@@]2(CCN3CC2CC2)[C@H]1O5 returned Apoferritin bind inactive.
`NC(Cc1ccccc1)c1nc2ccccc2[nH]1` (stereo not given) gave IL2 activator inactive, Integrin act MD inactive, Apoferritin bind inactive and BRCA1 expr up inactive.
Screening COc1ccc(NC(=O)CCn2cnc3onc(-c4ccc(F)cc4)c3c2=O)cc1OC returned Apoferritin bind inactive.
`C/C(=N\OC(=O)NC(C)C)c1sc(-c2ccc(Cl)cc2)nc1C` gave PKM2 activator inactive, IL2 activator inactive, Integrin act MD inactive, Apoferritin bind inconclusive and BRCA1 expr up inactive.
Screening Cc1cc(/C=C2\C(=O)NC(=O)N(c3cccc(Br)c3)C2=O)c(C)n1C returned PKM2 activator inactive, IL2 activator 67.7, Integrin act MD inactive, Apoferritin bind inactive and BRCA1 expr up inactive.
Screening Cc1csc2nc(COC(=O)c3ccccc3NC(=O)c3ccc(F)cc3)cc(=O)n12 returned Apoferritin bind inactive.
Cc1c(N=Cc2c(O)n(C3CCCCC3)c(=O)[nH]c2=O)c(=O)n(-c2ccccc2)n1C was read as PKM2 activator inactive, IL2 activator 62.0, Integrin act MD inactive, Apoferritin bind inactive and BRCA1 expr up inactive.
`Cc1ccc2c(c1N)C(=O)c1ccccc1C2=O` gave IL2 activator inactive and BRCA1 expr up 10µM.
For O=c1c2cc(N3CCOCC3)ccc2[nH]c(=S)n1Cc1ccc(Cl)cc1 the results were PKM2 activator inactive, IL2 activator inactive, Integrin act MD inactive, Apoferritin bind inactive and BRCA1 expr up 11.2µM.
O=C1NC(=O)N(c2ccccc2)C(=O)/C1=C\c1ccc2c3c(cccc13)CC2 was read as PKM2 activator inactive and Apoferritin bind inactive.
Screening CCC1OC2(C)C(O)C(/C=C/C=C/C=C/c3oc(=O)cc(OC)c3C)OC1(C)C2OC(C)=O (stereo not given) returned Apoferritin bind inactive.
Screening COc1ccc(-n2nc(C(=O)NCC(=O)N3CCC4(CC3)OCCO4)c3ccccc3c2=O)cc1 returned PKM2 activator inactive, IL2 activator inactive, Integrin act MD inactive, Apoferritin bind inactive and BRCA1 expr up inconclusive.
Screening COc1ccc(-n2nc(C(=O)NCC(=O)N3CCC4(CC3)OCCO4)c3ccccc3c2=O)cc1Cl returned PKM2 activator inactive, IL2 activator inactive, Integrin act MD inactive, Apoferritin bind inactive and BRCA1 expr up 10µM.
`Nc1ccc2c3c(cccc13)CC2` gave PKM2 activator inactive, IL2 activator 83.3, Integrin act MD inactive, Apoferritin bind inactive and BRCA1 expr up inactive.
`O=C1NC(=O)N(c2ccccc2)C(=O)/C1=C/c1ccc(Sc2ccccc2)o1` gave PKM2 activator 28.2µM, IL2 activator 96.5, Integrin act MD inactive, Apoferritin bind inconclusive and BRCA1 expr up inactive.
For Nc1ccc2c(c1)Cc1cc([N+](=O)[O-])ccc1-2 the results were PKM2 activator inactive, IL2 activator inactive, Integrin act MD inactive, Apoferritin bind inactive and BRCA1 expr up 10µM.
COc1ccc(-c2nc3ccccc3c(=O)o2)cc1 was read as PKM2 activator inactive, IL2 activator inactive, Integrin act MD inactive, Apoferritin bind inactive and BRCA1 expr up 14.1µM.
Screening Cc1cccc2c3c(ccc12)C1=C(C(=O)C3=O)[C@@H](C)CO1 returned Apoferritin bind inactive.
Screening COC(=O)Cn1cc(/C=C2\C(=O)NC(=O)N(c3ccc(OC)cc3)C2=O)c2ccccc21 returned IL2 activator 92.4, Integrin act MD inactive, Apoferritin bind inactive and BRCA1 expr up inactive.
For CC(=O)c1ccc(NC(=O)CSc2nc(=O)cc(N)n2-c2ccccc2)cc1 the results were PKM2 activator inactive, IL2 activator inactive, Integrin act MD inactive, Apoferritin bind inactive and BRCA1 expr up 10µM.
For COc1ccc(N2C(=O)NC(=O)/C(=C\c3cn(C)c4ccccc34)C2=O)cc1 the results were IL2 activator inactive, Integrin act MD inactive, Apoferritin bind inactive and BRCA1 expr up inactive.
`O=C(Cn1c(=O)nc(-c2ccccc2)c2cc(Cl)ccc21)NCc1ccccc1` gave Apoferritin bind inactive.
Cc1c(N=Cc2c(O)n(CCc3ccccc3)c(=O)[nH]c2=O)c(=O)n(-c2ccccc2)n1C was read as PKM2 activator inactive, IL2 activator inactive, Integrin act MD inactive, Apoferritin bind inactive and BRCA1 expr up inactive.
For Cc1ccc(N/N=C/C=C/c2ccco2)cc1 the results were IL2 activator inactive, Integrin act MD inactive and BRCA1 expr up 7.94µM.
Screening Cc1cc(/C=C2/C(=O)NC(=O)N(c3ccc(Br)cc3)C2=O)c(C)n1C returned PKM2 activator inactive, IL2 activator inactive, Integrin act MD inactive, Apoferritin bind inactive and BRCA1 expr up inactive.
`Cc1cccc(OCCn2c(=O)oc3ccc(C)cc32)c1` gave PKM2 activator inactive, IL2 activator inactive, Integrin act MD inactive, Apoferritin bind inactive and BRCA1 expr up 8.91µM.
`CCCOP(=O)(O)c1c([N+](=O)[O-])cc(C(F)(F)F)cc1[N+](=O)[O-]` (tested in a mixture with another compound) gave PKM2 activator inactive, IL2 activator inactive, Integrin act MD inactive, Apoferritin bind inactive and BRCA1 expr up 10µM.
`CCOc1ccc(C2CC(c3c(O)n(C4CCCCC4)c(=O)[nH]c3=O)=Nc3ccccc3S2)cc1` (stereo not given) gave Apoferritin bind inactive.
Screening CC1=C/C(=N\NC(=S)NCCc2ccccc2)CC(C)(C)C1 returned PKM2 activator inactive, IL2 activator inactive, Integrin act MD inactive, Apoferritin bind inactive and BRCA1 expr up 11.2µM.
For O=C1c2ccccc2C(=O)c2ccccc21 the results were Apoferritin bind inactive.

Bioassay records (PubChem BioAssay)
